From PubChem
aSyn UTR act: Activators working through SNCA 5'UTR binding (MLPCN) | alpha-synuclein 5'UTR reporter, activators screen | activity score, % (tested at 7.5 µM), hits read low | 7.1% of 300,000 active; in the data active = activity score below about -60%
Hits are given with their value; 0 = inactive. The list is a sample of the results.

SMILES | aSyn UTR act
O=Cc1cn(Cc2cccc(F)c2)c2ccccc12 | 0
O=C(Nc1ccccc1)c1cccn(Cc2ccccc2)c1=O | -96.1
CN(C)C(=O)On1c(-c2ccccc2)nc2ccc(Cl)cc21 | -71.1
CN(C)C(Cc1ccccc1)C(=O)c1c[nH]c2ccccc12 (stereo not given) | -64.4
Cc1ccc2nc3c(cc2c1)CC1(C(=O)N(C)C(=O)N(C)C1=O)C1COCCN31 (stereo not given) | -63.1
O=C(Nc1ccc(OC(=O)N2CCCCC2)cc1)N1CCOCC1 | 0
CCCCCCCSc1cc(OC)c(CCN(C)C)cc1OC | 0
O=c1c2ccccc2[nH]c(=S)n1-c1ccc2c(c1)OCCO2 | -105.4
O=C(c1ccccc1)C(CN1CCCC1)c1ccccc1 (stereo not given) | -77.4
O=C1NC(=O)N(Cc2ccco2)C(=O)/C1=C/C=C/c1ccco1 | -288.4
CCCCCn1c(=O)c(C(=O)Nc2cnccn2)c(O)c2ccccc21 | 0
Nc1ccccc1C(=O)OCc1ccc([N+](=O)[O-])cc1 | -82.6
CC(Cc1ccccc1)/[N+]([O-])=C\c1ccc(C(F)(F)F)cc1 (stereo not given) | -119.0
CC(C)(C)c1ccc(C(=O)C2CCCN(Cc3ccon3)C2)cc1 (stereo not given) | -123.7
CCCCCn1c(=O)c(C(=O)Nc2ccccc2S(N)(=O)=O)c(O)c2ccccc21 | 0
COc1ccc(NC2=NC(C)(C)CS2)cc1 | -139.7
CCn1nc(-c2ccccc2)nc2c(=O)n(C)c(=O)nc1-2 | -84.0
CC(=O)O[C@H]1C(=O)[C@@]2(C)C([C@H](OC(=O)c3ccccc3)[C@]3(O)C[C@H](OC(=O)[C@H](O)[C@@H](NC(=O)Cc4ccccc4)c4ccccc4)C(C)=C1C3(C)C)[C@]1(OC(C)=O)CO[C@@H]1C[C@@H]2O (stereo not given in full) | 0
O=C1NC(=O)N(Cc2ccccc2)C(=O)/C1=C\C=C\c1ccco1 | -222.0
Cc1ccc2nc3c(cc2c1)CC1(C(=O)N(C)C(=O)N(C)C1=O)C1CCCCN31 (stereo not given) | -106.2
CN(C)c1ccc(C(=O)c2ccc(N(C)C)cc2)cc1 | -108.0
Cc1ccc(C[n+]2c(-c3ccc(C)cc3)cc(-c3ccc(C)cc3)cc2-c2ccc(C)cc2)cc1 | 0
Cc1ccc2cc(C=C(C#N)C#N)c(Cl)nc2c1 | -78.8
COC(=O)C1CN(C#N)N(c2ccc(Cl)cc2)C12c1ccccc1-c1ccccc12 (stereo not given) | 0
Nc1ccc2c(c1)oc1ccccc12 | -113.4
SMILES | aSyn UTR act
CNc1ccc2oc(C[C@H]3O[C@@]4(CC[C@H]3C)O[C@H]([C@H](C)C(=O)c3ccc[nH]3)[C@H](C)C[C@H]4C)nc2c1C(=O)O | 0
CC(C)[C@]12O[C@H]1[C@@H]1O[C@]13[C@]1(O[C@H]1C[C@H]1C4=C(CC[C@@]13C)C(=O)OC4)[C@@H]2O | 0
C[N+]1=C(/C=C/Nc2ccccc2)C(C)(C)c2ccccc21 | -93.1
C=C1[C@@H](C)[C@H]2[C@H](Cc3ccccc3)NC(=O)[C@]23OC(=O)/C=C/[C@H](O)CCC[C@@H](C)C/C=C/[C@H]3[C@@H]1O | 0
Cc1cc(NC(=O)CCl)no1 | -98.7
COC(=O)C(O)(c1ccc(NC(=S)NC(=O)c2ccccc2)cc1)C(F)(F)F (stereo not given) | -79.9
C=CCN1C(=O)NC(=O)/C(=C/C=C/c2ccccc2)C1=O | -69.5
C=CCN1C(=O)NC(=O)/C(=C/c2ccc(OC)c(COc3ccc(NC(C)=O)cc3)c2)C1=O | -63.8
CCOC(=O)C(O)(c1ccc(NC(=O)NC2CCCCC2)cc1)C(F)(F)F (stereo not given) | -83.4
CNC(=O)Oc1ccc(-c2cn3cc(C)ccc3n2)cc1 | 0
CCc1ccc(-c2nn(Cc3ccccc3)cc2C=O)cc1 | -140.0
O=C1C(=O)c2ccccc2-c2ccccc21 | 0
CCCCCn1c(=O)c(C(=O)Nc2ccccc2C)c(O)c2ccccc21 | -82.7
CC(C)(C)c1ccc(C(=O)C2CCCN(C3CCC3)C2)cc1 (stereo not given) | -72.2
COc1ccccc1CN1CCCC(C(=O)c2ccccc2SC)C1 (stereo not given) | 0
Cc1nc2c(=O)n(C)c(=O)nc-2n(C)n1 | 0
CC12CC[C@H]3[C@@H](CCC4(O)C[C@H](O)CCC34/C=N/NC(=O)c3ccccc3[N+](=O)[O-])C1(O)CCC2C1=CC(=O)OC1 (stereo not given in full) | 0
Cc1ccc(-c2nc(N(C)C3CCN(C)CC3)c3ccccc3n2)cc1 | -92.7
Cc1cc([N+](=O)[O-])c2ccccc2[n+]1[O-] | 0
